Reference: PubChem BioAssay (EPA / NIEHS)
Some structures have more than one record in an assay (separate samples or runs), and their calls can disagree. Calls of active or inactive are those of the source. How the source made its calls: active means hit-call score of the fitted dose curve at least 0.9, where 1 is the maximum; inactive means score below 0.9.

Key:
[1] = ATG_GRE_CIS: Attagene CIS-FACTORIAL HepG2 Assay for human Glucocorticoid Response Elements (GRE) (AID 2282947); settings: HepG2 GRE cis-reporter, Attagene multiplex mRNA; actives raise or lower the signal
Method in brief: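 Following 24 h chemical exposure of transiently transfected HepG2 cells, total RNA was reverse-transcribed and reporter cDNA amplified, fluorescently labelled and sized by capillary electrophoresis. Signal gain or loss was fitted relative to DMSO vehicle.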

[2] = ATG_ISRE_CIS: Attagene CIS-FACTORIAL HepG2 Assay for human Interferon Regulatory Factor 1 (IRF1) binding to an Interferon-Stimulated Response Element (ISRE) (AID 2282948); settings: HepG2 ISRE cis-reporter (Attagene), mRNA transcription readout; actives raise or lower the signal
Method in brief: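 Quantitation relies on labelled RT-PCR fragments separated by capillary electrophoresis. Human HepG2 cells bearing cis-promoter reporter constructs were treated 24 h; DMSO served as baseline for bidirectional fitting.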

[3] = ATG_M_32_CIS: Attagene CIS-FACTORIAL HepG2 Assay for M32 Transcription Factor (Internal Marker) (AID 2282949); settings: HepG2 Attagene cis-factorial M32 reporter, mRNA; actives raise or lower the signal;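 further: background control marker of the multiplexed CIS panel rather than a real target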
Method in brief: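 HepG2 cells transiently transfected with multiplexed cis-regulated reporter units, dosed 24 h. Reporter mRNA quantified by RT-PCR, 6-FAM labelling, HpaI digestion and capillary electrophoresis; bidirectional fit vs DMSO.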

[4] = ATG_M_06_CIS: Attagene CIS-FACTORIAL HepG2 Assay for M06 Transcription Factor (Internal Marker) (AID 2282950); settings: HepG2 Attagene CIS-FACTORIAL M06 internal marker reporter; actives raise or lower the signal
Method in brief: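 Cells (HepG2, transiently carrying cis-driven reporter units) receive chemical for 24 h before RNA isolation. Reporter cDNA is PCR-amplified, FAM-labelled by primer extension, HpaI-digested and sized on a capillary analyser.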

[5] = target: Hypoxia-inducible factor 1-alpha (Homo sapiens) (UniProt Q16665); assay: ATG_HIF1a_CIS: Attagene CIS-FACTORIAL HepG2 Assay for human Hypoxia Inducible Factor 1 (HIF1A) (AID 2282951); settings: HepG2 Attagene cis-factorial HIF1a reporter transcription; actives raise or lower the signal
Chain of Hypoxia-inducible factor 1-alpha (Homo sapiens) (Q16665 whole entry, looked up): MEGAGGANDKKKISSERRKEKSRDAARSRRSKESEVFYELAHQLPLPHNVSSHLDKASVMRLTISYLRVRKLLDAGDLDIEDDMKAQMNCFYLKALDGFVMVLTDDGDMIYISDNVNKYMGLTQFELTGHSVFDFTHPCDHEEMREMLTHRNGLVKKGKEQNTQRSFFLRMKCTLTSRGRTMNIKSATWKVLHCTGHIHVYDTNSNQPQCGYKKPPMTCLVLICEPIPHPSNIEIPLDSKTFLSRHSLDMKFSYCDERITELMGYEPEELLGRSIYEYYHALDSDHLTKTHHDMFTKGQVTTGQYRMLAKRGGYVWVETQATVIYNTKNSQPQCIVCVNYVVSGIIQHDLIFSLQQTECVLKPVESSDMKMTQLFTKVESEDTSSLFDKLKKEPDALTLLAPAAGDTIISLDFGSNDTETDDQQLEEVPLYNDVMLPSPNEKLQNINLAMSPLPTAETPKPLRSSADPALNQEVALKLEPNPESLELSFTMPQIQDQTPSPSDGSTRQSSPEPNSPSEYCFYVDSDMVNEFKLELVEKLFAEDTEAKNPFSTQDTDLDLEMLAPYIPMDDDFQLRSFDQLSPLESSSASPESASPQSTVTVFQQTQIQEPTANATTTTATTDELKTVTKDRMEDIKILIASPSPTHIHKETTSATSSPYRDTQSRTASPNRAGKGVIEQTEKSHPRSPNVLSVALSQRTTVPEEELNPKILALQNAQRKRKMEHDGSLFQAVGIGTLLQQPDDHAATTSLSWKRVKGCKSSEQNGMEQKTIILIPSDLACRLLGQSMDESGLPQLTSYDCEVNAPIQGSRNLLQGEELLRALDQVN
Method in brief: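 Cis-element reporter constructs were transiently transfected into HepG2 cells, which were treated for 24 h; reporter RNA was reverse-transcribed, amplified, labelled and resolved by capillary electrophoresis.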

[6] = target: Hepatocyte nuclear factor 6 (Homo sapiens) (UniProt Q9UBC0); assay: ATG_HNF6_CIS: Attagene CIS-FACTORIAL HepG2 Assay for human Hepatocyte Nuclear Factor 6 (HNF6) (AID 2282952); settings: HepG2 Attagene cis-factorial HNF6 reporter transcription; actives raise or lower the signal
Chain of Hepatocyte nuclear factor 6 (Homo sapiens) (Q9UBC0 whole entry, looked up, the tested form may be a part): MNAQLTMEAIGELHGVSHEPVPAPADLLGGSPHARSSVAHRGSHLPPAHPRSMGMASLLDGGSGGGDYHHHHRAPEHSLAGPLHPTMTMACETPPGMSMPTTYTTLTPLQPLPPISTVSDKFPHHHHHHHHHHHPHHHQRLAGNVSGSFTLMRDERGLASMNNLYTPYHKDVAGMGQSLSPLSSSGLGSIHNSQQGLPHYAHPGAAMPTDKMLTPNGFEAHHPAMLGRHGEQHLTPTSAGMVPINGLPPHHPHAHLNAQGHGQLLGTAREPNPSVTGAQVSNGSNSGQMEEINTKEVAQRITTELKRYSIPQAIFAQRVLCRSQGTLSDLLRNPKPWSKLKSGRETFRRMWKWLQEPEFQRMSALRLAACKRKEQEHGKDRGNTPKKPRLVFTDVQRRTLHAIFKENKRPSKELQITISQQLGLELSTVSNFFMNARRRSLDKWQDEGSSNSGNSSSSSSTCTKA
Method in brief: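 Reporter mRNA induction or loss in HepG2 after 24 h exposure; transient cis-MRTU transfection; fragments quantified by capillary electrophoresis; bidirectional analysis, DMSO as negative control.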

[7] = target: Heat shock factor protein 1 (Homo sapiens) (UniProt Q00613); assay: ATG_HSE_CIS: Attagene CIS-FACTORIAL HepG2 Assay for human Heat Shock Transcription Factor 1 (HSE) (AID 2282953); settings: HepG2 HSE cis-reporter, Attagene RNA transcription; actives raise or lower the signal
Chain of Heat shock factor protein 1 (Homo sapiens) (Q00613 whole entry, looked up): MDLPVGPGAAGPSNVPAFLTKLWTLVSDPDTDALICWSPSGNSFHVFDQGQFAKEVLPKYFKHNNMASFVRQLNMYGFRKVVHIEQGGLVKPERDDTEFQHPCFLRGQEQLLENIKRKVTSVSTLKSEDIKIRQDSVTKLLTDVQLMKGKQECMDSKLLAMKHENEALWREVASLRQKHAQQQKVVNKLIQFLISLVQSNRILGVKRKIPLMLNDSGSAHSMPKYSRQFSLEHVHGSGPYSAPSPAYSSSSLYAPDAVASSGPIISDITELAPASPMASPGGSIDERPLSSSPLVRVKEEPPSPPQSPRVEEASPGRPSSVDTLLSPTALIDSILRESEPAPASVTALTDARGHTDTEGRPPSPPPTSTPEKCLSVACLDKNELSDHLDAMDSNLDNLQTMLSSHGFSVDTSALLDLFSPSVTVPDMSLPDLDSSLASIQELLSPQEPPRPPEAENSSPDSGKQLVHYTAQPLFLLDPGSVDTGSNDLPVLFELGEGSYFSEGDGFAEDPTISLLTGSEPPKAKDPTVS
Method in brief: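 Liver-derived HepG2 cells carry transiently introduced multiple reporter units governed by cis promoters. Reporter RNA measured 24 h post-dose through reverse transcription, PCR amplification, fluorescent labelling and capillary electrophoresis, normalised to DMSO.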

[8] = ATG_MRE_CIS: Attagene CIS-FACTORIAL HepG2 Assay for human Metal Responsive Element (MRE) (AID 2282954); settings: HepG2 MRE cis-reporter transcription, Attagene multiplex; actives raise or lower the signal
Method in brief: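 Step one: transfect HepG2 with cis-regulated reporter units. Step two: dose 24 h. Step three: isolate RNA, RT-PCR, 6-FAM label, HpaI digest, capillary electrophoresis. Fit bidirectionally to DMSO.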

[9] = target: Paired box protein Pax-6 (Homo sapiens) (UniProt P26367); assay: ATG_Pax6_CIS: Attagene CIS-FACTORIAL HepG2 Assay for human Paired Box 6 (PAX6) (AID 2282956); settings: HepG2 CIS-FACTORIAL PAX6 reporter transcription, RNA readout; actives raise or lower the signal
Chain of Paired box protein Pax-6 (Homo sapiens) (P26367 whole entry, looked up): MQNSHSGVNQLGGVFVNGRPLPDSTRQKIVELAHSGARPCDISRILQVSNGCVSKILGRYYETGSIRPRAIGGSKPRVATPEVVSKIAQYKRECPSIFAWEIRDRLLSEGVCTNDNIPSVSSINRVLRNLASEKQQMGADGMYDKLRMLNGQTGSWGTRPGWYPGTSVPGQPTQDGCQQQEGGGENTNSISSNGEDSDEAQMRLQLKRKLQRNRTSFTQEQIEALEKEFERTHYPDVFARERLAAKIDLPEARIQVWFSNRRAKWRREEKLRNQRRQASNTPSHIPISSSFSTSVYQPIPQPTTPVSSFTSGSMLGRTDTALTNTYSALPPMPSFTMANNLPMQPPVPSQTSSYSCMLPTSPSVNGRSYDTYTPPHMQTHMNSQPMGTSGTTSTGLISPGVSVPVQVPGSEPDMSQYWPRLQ
Method in brief: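 After twenty-four hours of chemical exposure, transfected HepG2 cells are harvested for RNA. Cis-promoter reporter transcripts are amplified, fluorescently labelled and sized by capillary electrophoresis, with gain and loss of signal scored against DMSO.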

[10] = ATG_PXRE_CIS: Attagene CIS-FACTORIAL HepG2 Assay for human Pregnane X Receptor Element (PXRE) (AID 2282957); settings: HepG2 Attagene CIS-FACTORIAL PXRE reporter, mRNA; actives raise or lower the signal
Method in brief: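 Transiently transfected HepG2 cells were dosed and incubated for 24 h. RNA was then isolated, DNase-treated, reverse-transcribed and reporter sequences amplified. Labeled, HpaI-digested fragments were quantified by capillary electrophoresis against DMSO.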

[11] = ATG_RORE_CIS: Attagene CIS-FACTORIAL HepG2 Assay for human RAR-related Orphan Receptor Element (RORE) (AID 2282959); settings: HepG2 Attagene cis-factorial RORE reporter, mRNA; actives raise or lower the signal
Method in brief: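 Transfect HepG2 with MRTUs; treat 24 h; extract RNA; RT with oligo(dT); PCR with reporter-specific primers; 6-FAM primer extension; HpaI digest 2 h at 37 C; capillary electrophoresis. Fit vs DMSO, bidirectional.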

[12] = ATG_Sox_CIS: Attagene CIS-FACTORIAL HepG2 Assay for human SRY-box transcription factor (SOX) (AID 2282960); settings: HepG2 Attagene cis-factorial SOX reporter, mRNA; actives raise or lower the signal
Method in brief: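 Fluorescence-labelled cDNA fragments from reporter transcripts, sized by CE, give the signal. Cells: HepG2, transiently transfected with cis-regulated reporter units. Exposure 24 h; DMSO negative control; bidirectional curve fitting.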

[13] = target: Transcription factor Sp1 (Homo sapiens) (UniProt P08047); assay: ATG_Sp1_CIS: Attagene CIS-FACTORIAL HepG2 Assay for human Specificity Protein 1 (Sp1) (AID 2282961); settings: HepG2 Sp1 cis-reporter transcription, actives raise or lower the signal
Chain of Transcription factor Sp1 (Homo sapiens) (P08047 whole entry, looked up): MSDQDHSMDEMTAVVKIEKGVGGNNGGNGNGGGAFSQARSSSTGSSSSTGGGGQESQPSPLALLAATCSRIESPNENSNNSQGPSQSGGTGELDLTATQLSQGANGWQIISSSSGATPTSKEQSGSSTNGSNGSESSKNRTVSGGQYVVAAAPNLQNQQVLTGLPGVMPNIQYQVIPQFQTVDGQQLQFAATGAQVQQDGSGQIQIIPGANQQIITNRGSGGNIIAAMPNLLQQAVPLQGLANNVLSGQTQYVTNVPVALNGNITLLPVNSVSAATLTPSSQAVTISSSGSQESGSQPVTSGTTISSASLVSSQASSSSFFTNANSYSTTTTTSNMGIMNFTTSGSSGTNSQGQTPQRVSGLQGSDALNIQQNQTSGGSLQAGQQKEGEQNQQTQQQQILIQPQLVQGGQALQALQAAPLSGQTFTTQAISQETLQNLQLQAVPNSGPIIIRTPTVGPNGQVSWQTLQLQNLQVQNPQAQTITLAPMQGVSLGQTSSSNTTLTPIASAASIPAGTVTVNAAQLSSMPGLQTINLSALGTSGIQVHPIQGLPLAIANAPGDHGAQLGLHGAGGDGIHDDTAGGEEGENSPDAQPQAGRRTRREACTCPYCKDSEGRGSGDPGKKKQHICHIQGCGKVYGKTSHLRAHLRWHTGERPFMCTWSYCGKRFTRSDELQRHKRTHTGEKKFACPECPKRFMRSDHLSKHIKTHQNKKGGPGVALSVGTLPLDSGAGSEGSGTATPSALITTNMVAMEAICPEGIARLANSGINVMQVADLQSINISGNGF
Method in brief: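 Chemicals are dosed onto HepG2 cells transfected with multiple cis-promoter reporter constructs, and after 24 h reporter RNA is reverse-transcribed, PCR-amplified and resolved by capillary electrophoresis for fluorescence quantitation; activity is scored up or down against DMSO.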

[14] = ATG_SREBP_CIS: Attagene CIS-FACTORIAL HepG2 Assay for human Sterol Regulatory Element Binding (SREBP) (AID 2282962); settings: HepG2 Attagene cis-factorial SREBP reporter, mRNA; actives raise or lower the signal
Method in brief: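 Twenty-four hours after chemical dosing of transfected HepG2 cultures, reporter RNA was converted to cDNA, amplified, end-labelled with 6-FAM and resolved by capillary electrophoresis. Responses were fitted relative to DMSO.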

[15] = target: Signal transducer and activator of transcription 3 (Homo sapiens) (UniProt P40763); assay: ATG_STAT3_CIS: Attagene CIS-FACTORIAL HepG2 Assay for human Signal Transducer and Activator of Transcription 3 (STAT3) (AID 2282963); settings: HepG2, Attagene cis-factorial STAT3 reporter transcription; actives raise or lower the signal
Chain of Signal transducer and activator of transcription 3 (Homo sapiens) (P40763 whole entry, looked up): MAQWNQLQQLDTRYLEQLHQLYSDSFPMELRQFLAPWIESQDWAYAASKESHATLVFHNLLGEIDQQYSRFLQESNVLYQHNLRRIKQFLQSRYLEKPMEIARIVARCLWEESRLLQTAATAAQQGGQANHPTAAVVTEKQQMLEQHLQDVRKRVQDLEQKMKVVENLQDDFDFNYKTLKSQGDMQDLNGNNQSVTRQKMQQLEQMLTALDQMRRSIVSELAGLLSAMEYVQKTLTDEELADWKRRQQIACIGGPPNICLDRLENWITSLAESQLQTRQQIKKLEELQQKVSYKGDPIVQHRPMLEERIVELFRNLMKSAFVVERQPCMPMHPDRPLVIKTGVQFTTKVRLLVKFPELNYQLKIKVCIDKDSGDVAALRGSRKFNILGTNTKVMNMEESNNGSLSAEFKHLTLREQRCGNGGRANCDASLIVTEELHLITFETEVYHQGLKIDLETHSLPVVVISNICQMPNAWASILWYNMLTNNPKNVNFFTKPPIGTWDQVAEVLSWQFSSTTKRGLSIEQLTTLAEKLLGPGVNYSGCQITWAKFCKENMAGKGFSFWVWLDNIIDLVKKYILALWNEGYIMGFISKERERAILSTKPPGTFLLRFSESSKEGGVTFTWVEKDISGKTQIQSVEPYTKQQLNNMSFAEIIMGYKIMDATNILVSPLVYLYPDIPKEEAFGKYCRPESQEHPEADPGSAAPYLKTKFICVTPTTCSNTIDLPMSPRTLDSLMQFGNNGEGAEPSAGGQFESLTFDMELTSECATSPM
Method in brief: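 Transcript-level reporter assay. HepG2 transient MRTU transfection, 24 h exposure, fluorescence detection after RT-PCR and CE; DMSO baseline.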

[16] = ATG_TA_CIS: Attagene CIS-FACTORIAL HepG2 Assay for human TA Basal Promoter (AID 2282964); settings: HepG2 Attagene CIS-factorial TA basal promoter reporter; actives raise or lower the signal
Method in brief: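 Background internal-marker endpoint from a 52-component HepG2 cis-reporter panel. Cells treated 24 h; reporter transcripts quantified via RT-PCR and CE fluorescence against DMSO baseline.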

[17] = ATG_TCF_b_cat_CIS: Attagene CIS-FACTORIAL HepG2 Assay for human T-Cell-Factor with beta-catenin (TCF/b-cat) (AID 2282965); settings: HepG2 TCF/beta-catenin cis-reporter transcription, actives raise or lower the signal
Method in brief: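 In this cis-format system, transfected HepG2 cells report endogenous transcription factor activity. Readout after 24 h exposure is reporter transcript abundance from RT-PCR and capillary electrophoresis, analysed for gain or loss of signal versus DMSO.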

[18] = ATG_PBREM_CIS: Attagene CIS-FACTORIAL HepG2 Assay for human Phenobarbital-responsive Enhancer Module (PBREM) (AID 2282955); settings: HepG2 PBREM cis-reporter, Attagene multiplexed transcription; actives raise or lower the signal
Method in brief: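 Multiplexed cis-reporter readout in human hepatoma HepG2 cells; PBREM-regulated transcript quantified after 24 h exposure by fluorescent RT-PCR fragment analysis. Signal changes up or down fitted relative to DMSO.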

[19] = ATG_PPRE_CIS: Attagene CIS-FACTORIAL HepG2 Assay for human Peroxisome Proliferator-activated Response Element (PPRE) (AID 2282958); settings: HepG2 PPRE cis-element reporter, Attagene transcription factor profiling; actives raise or lower the signal
Method in brief: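 DMSO served as negative control and baseline for bidirectional curve fitting. Signal came from PPRE-regulated reporter mRNA in HepG2 cells, measured 24 h post-dosing by RT-PCR, 6-FAM primer extension and capillary electrophoresis.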

Measured: AC50

Cc1ccc2oc(CN(Cc3ccccc3)C(=O)Nc3c(F)cc(F)cc3F)c(-c3ccc(Cl)cc3)c2c1
active: [10] 630 nM
not listed: [18] | [19]
inactive: all other assays above

c1ccc2n[nH]nc2c1
inactive: all assays above

Cc1cc2c(cc1C(F)(F)F)N(C(=O)Nc1ccc(Oc3cccnc3C)nc1)CC2
not listed: [10]
inactive: all other assays above

Cc1cc(F)ccc1-c1cc(N2CC[C@@H](O)[C@H]2CO)ncc1N(C)C(=O)C(C)(C)c1cc(C(F)(F)F)cc(C(F)(F)F)c1
active: [10] 350 nM
inactive: all other assays above

COCC(C)OCC(C)OCC(C)O (configuration not stated)
not listed: [10]
inactive: all other assays above

CCCCCCCCCC(=O)O
inactive: [1] | [2] | [3] | [4] | [5] | [6] | [7] | [8] | [9] | [11] | [12] | [13] | [14] | [15] | [16] | [17]
active: [14] 104 µM

NCc1cccc(C2CCN(C(=O)c3ccc(C#Cc4ccccc4F)o3)CC2)c1
inactive: [1] | [3] | [4] | [5] | [6] | [10] | [12] | [13] | [15]
active: [2] 19.4 µM | [7] 17.2 µM | [8] 9.13 µM | [18] 18 µM | [9] 16.4 µM | [19] 2.77 µM | [11] 6.79 µM | [14] 8 µM | [16] 16.1 µM | [17] 17 µM
